From PubChem BioAssay (NCI) come the findings set out here.

About 83,000 compounds went through this panel and 20% of them were active in at least one assay; those are over-represented in the sample as a whole.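 Interpretation: 100, growth as untreated; towards 0, rising growth inhibition; 0, no net growth; 0 to -100, cell death. Compounds scoring below 10 were considered active.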 Unmarked numbers belong to inactive results. Active and inactive are the calls of the source.

Test systems include HCT-15 colon; HT29 colon; SNB-75 CNS; SNB-19 CNS; U251 CNS; SK-MEL-5 melanoma; UACC-62 melanoma; LOX IMVI melanoma; SK-MEL-28 melanoma; PC-3 prostate.
Holding throughout (test): NCI-60 one-dose screen, 48 h (100 = growth as untreated, 0 = no growth, -100 = all killed)
Common to all, as to conditions: 10 µM

As to `C[C@@H](O)[C@H]1C(=O)N2C(C(=O)O)=C(SC3CN[C@H](C(=O)N(C)C)C3)[C@H](C)[C@H]12` (stereo not given in full), the growth in the test with HCT-15 colon was 104%; in the test with HT29 colon, 103%; in the test with SNB-75 CNS, 94.1%; in the test on SNB-19 CNS, 119%; in the test with U251 CNS, 99.3%; in the test on SK-MEL-5 melanoma it was 102%. Besides, the growth in the test on UACC-62 melanoma was 99.4%; in the test on LOX IMVI melanoma it was 96.4%; in the test on SK-MEL-28 melanoma it was 109%.
`CC(=O)/C(=C/c1ccc(Br)cc1)C(=O)c1ccccc1`: the growth was 46.6% with HCT-15 colon; 76.6% with HT29 colon; 84.5% with SNB-75 CNS; 90.6% in the test on SNB-19 CNS; 66.9% with U251 CNS; 80.6% in the test with PC-3 prostate. The growth in the test on SK-MEL-5 melanoma is 66.3%; in the test on LOX IMVI melanoma, -61.9% (active); in the test with SK-MEL-28 melanoma it was 100%.
Take `Clc1ccc2c(c1)C(N1CCNCC1)=Nc1ccccc1O2`: the growth in the test on HCT-15 colon was 47.5%; in the test with HT29 colon, 11.6%; in the test with SNB-75 CNS, 16.4%; in the test with SNB-19 CNS, 67.6%; in the test with U251 CNS, 41.7%; in the test on PC-3 prostate it was 40%. Moreover, the growth is 10.4% in the test with SK-MEL-5 melanoma, 30.4% in the test with UACC-62 melanoma and -10.9% (active) with SK-MEL-28 melanoma.
Take `CCN(CC)CCOC(=O)c1cc(OCc2ccccc2)c(OCc2ccccc2)c(OCc2ccccc2)c1`: the growth is 13.1% with HCT-15 colon; 7.14% (active) with HT29 colon; 72.1% in the test on SNB-75 CNS; 56.9% with SNB-19 CNS; 18.3% with U251 CNS; 49.6% in the test with PC-3 prostate. The growth was 63.3% with SK-MEL-5 melanoma, -16.9% (active) in the test on LOX IMVI melanoma and 63.2% in the test on SK-MEL-28 melanoma.
In the case of `O=C(N/N=C/c1ccc([N+](=O)[O-])cc1)c1ccccc1Nc1cccc(C(F)(F)F)c1`, the growth in the test on HCT-15 colon is 98.6%; in the test with HT29 colon, 69.8%; in the test with SNB-75 CNS it was 87.1%; with SNB-19 CNS it was 105%; with U251 CNS, 89.2%; in the test on PC-3 prostate, 91%. In addition, the growth in the test with SK-MEL-5 melanoma is 83.1%; in the test with UACC-62 melanoma, 90.8%; with SK-MEL-28 melanoma it was 91.7%.
For `CC(C)(C)c1nn(-c2ccccc2)c2c1CC1(CN2Cc2ccc(Cl)cc2)C(=O)c2ccccc2C1=O`, the growth with HCT-15 colon is 88.2%; with HT29 colon, 65.1%; in the test with SNB-75 CNS it was 120%; with SNB-19 CNS it was 84.5%; with U251 CNS, 85.7%; in the test on PC-3 prostate, 44.2%. For the same molecule, the values for the growth with SK-MEL-5 melanoma, in the test with UACC-62 melanoma and with SK-MEL-28 melanoma were 78.5%, 73.6% and 102%, respectively.
Turning to `O=C(CI)OCC(COC(=O)CI)OC(=O)CI`, the growth was 53% with HCT-15 colon; 79.2% with HT29 colon; 116% in the test with SNB-75 CNS; 101% in the test with SNB-19 CNS; 100% with U251 CNS; 94% in the test on PC-3 prostate. Further, the values for the growth in the test on SK-MEL-5 melanoma, with UACC-62 melanoma and in the test with SK-MEL-28 melanoma were 93.1%, 80.9% and 92.3%, respectively.
As for `CCCCCOC(=O)Nc1nc(=O)n(C2O[C@H](C)[C@@H](O)[C@H]2O)cc1F` (stereo not given in full), the growth in the test with HCT-15 colon was 101%; in the test on HT29 colon it was 99.9%; in the test on SNB-75 CNS, 77.1%; with SNB-19 CNS it was 101%; in the test on U251 CNS, 94.8%; in the test with PC-3 prostate, 90.9%. Further, the growth was 99.8% with SK-MEL-5 melanoma, 95% in the test with UACC-62 melanoma and 115% in the test on SK-MEL-28 melanoma.
For `O=C(O)COc1c(Cl)cc([N+](=O)[O-])cc1Cl`, the growth was 103% in the test on HCT-15 colon; 86.2% in the test on HT29 colon; 102% with SNB-75 CNS; 112% in the test on SNB-19 CNS; 97.5% in the test on U251 CNS; 65.3% with PC-3 prostate. For the same molecule, the values for the growth with SK-MEL-5 melanoma, with LOX IMVI melanoma and in the test on SK-MEL-28 melanoma were 96.3%, 100% and 102%, respectively.
Turning to `OC(CCN1CCCC1)(c1ccccc1)C1CCCCC1` (stereo not given), the growth with HCT-15 colon is 92.4%; with HT29 colon it was 101%; in the test on SNB-75 CNS, 84%; in the test with SNB-19 CNS it was 107%; in the test on U251 CNS, 105%; in the test with PC-3 prostate, 98.6%. The results for the growth with SK-MEL-5 melanoma, in the test with LOX IMVI melanoma and with SK-MEL-28 melanoma were 89.8%, 99.9% and 105%, respectively.
Regarding `CC(C)CCN(CCC(C)C)CC(=O)Nc1ccc(S(=O)(=O)c2ccc(NC(=O)CN(CCC(C)C)CCC(C)C)cc2)cc1`, the growth in the test with HCT-15 colon was 10.4%; in the test on HT29 colon it was 10.3%; in the test with SNB-75 CNS, 79.3%; with SNB-19 CNS, 52.6%; in the test with U251 CNS it was 10.5%; in the test with SK-MEL-5 melanoma it was 47%. Further, the growth in the test on UACC-62 melanoma is 29.7%; in the test with LOX IMVI melanoma, -78.4% (active); with SK-MEL-28 melanoma, 72.6%.
For `Cc1ccc(NCCN(C)CC(C)O)c2c(=O)c3ccccc3sc12` (stereo not given), the growth in the test with HCT-15 colon was 32.7%; in the test with HT29 colon it was 7.09% (active); in the test on SNB-75 CNS, 57%; in the test with SNB-19 CNS, 54.5%; with U251 CNS, 31.9%; in the test on PC-3 prostate, 41%. Moreover, the growth was 58.1% with SK-MEL-5 melanoma, -2.71% (active) in the test with UACC-62 melanoma and 57% in the test with SK-MEL-28 melanoma.
With `c1ccc2c(c1)Cc1ccccc1N2CCN1CCCCC1`, the growth is 94.2% with HCT-15 colon; 74.4% with HT29 colon; 94.7% in the test on SNB-75 CNS; 90.6% in the test with SNB-19 CNS; 90.1% in the test on U251 CNS; 82.7% in the test with PC-3 prostate. Besides, the growth was 95.5% in the test with SK-MEL-5 melanoma, 87.8% in the test on LOX IMVI melanoma and 110% in the test on SK-MEL-28 melanoma.
With `Cc1ccc(/C=C2/C(=O)N(C)c3ccc(S(=O)(=O)Nc4ccc(C(C)(C)C)cc4)cc32)s1`, the growth was 83.8% with HCT-15 colon; 75.7% in the test with HT29 colon; -9.41% (active) in the test with SNB-75 CNS; 66.6% in the test on SNB-19 CNS; 62.6% with U251 CNS; 56.6% in the test with PC-3 prostate. Moreover, the values for the growth in the test on SK-MEL-5 melanoma, in the test with UACC-62 melanoma and with SK-MEL-28 melanoma were 89.4%, 74.9% and 81.8%, respectively.
`CCCCN(CCCC)C(=O)[C@H](CC)[C@@H]1CC[C@@H](C)[C@@H]([C@H](C)[C@@H](O)[C@@H](C)C(=O)[C@H](CC)C2O[C@]3(C=CC(=O)[C@]4(CC[C@@](C)([C@H]5CC[C@](O)(CC)[C@H](C)O5)O4)O3)[C@H](C)C[C@@H]2C)O1` (stereo not given in full): the growth is 54% in the test on HCT-15 colon; 20.9% in the test with HT29 colon; 33.3% in the test on SNB-75 CNS; 27% with SNB-19 CNS; 32.7% with U251 CNS; 18% with SK-MEL-5 melanoma. Also, the growth in the test on UACC-62 melanoma was 22.5%; in the test on LOX IMVI melanoma, 43.5%; in the test with SK-MEL-28 melanoma, 23.8%.
